Bioassay records (PubChem)
BRCA1 expr act – BRCA1 expression activation. MCF7-BRCA1-FFLuc reporter, luminescence, 48 h; response scale: scaled: vehicle 0%, 10 µM genistein 100%. Potency, µM (series often up to 46.1 µM), inactives show at the highest dose activation, actives largely listed as activators. hit rate 1.1% among 380,000; note: nearly all actives have a fitted effect of over 80% in size
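Reporter cells (MCF7, BRCA1 promoter-firefly luciferase) received library compounds across a concentration series for 48 h. End-point luminescence was measured and concentration-effect curves derived after normalization.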
EPAC1 antag – blocks human EPAC1 exchange factor | O95398 | EPAC1 GEF assay, Rap1b-BODIPY-GDP exchange fluorescence | Potency, µM (top dose mostly 115 µM), without a hit: at the top dose activity change, negative = inhibition, actives largely listed as inhibitors | hit rate 0.14% among 360,000 | AID 720709;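 note: plate controls were vehicle for no effect and positive control for full effect; nearly all actives have a fitted effect of over 50% in size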
EPAC2 antag – antagonists of human EPAC2; Q8WZA2; EPAC2 GEF exchange of Rap1B-BODIPY-GDP, fluorescence; Potency, µM (series often up to 114 µM), for inactives: at the top dose activity, negative = inhibition, hits mostly inhibitors; hit rate 0.18% among 360,000; AID 720708; note: % is set by controls: 0 for no effect and ±100 for the full control effect; nearly all actives have a fitted effect of over 45% in size
Target sequence (Q8WZA2 whole entry, looked up): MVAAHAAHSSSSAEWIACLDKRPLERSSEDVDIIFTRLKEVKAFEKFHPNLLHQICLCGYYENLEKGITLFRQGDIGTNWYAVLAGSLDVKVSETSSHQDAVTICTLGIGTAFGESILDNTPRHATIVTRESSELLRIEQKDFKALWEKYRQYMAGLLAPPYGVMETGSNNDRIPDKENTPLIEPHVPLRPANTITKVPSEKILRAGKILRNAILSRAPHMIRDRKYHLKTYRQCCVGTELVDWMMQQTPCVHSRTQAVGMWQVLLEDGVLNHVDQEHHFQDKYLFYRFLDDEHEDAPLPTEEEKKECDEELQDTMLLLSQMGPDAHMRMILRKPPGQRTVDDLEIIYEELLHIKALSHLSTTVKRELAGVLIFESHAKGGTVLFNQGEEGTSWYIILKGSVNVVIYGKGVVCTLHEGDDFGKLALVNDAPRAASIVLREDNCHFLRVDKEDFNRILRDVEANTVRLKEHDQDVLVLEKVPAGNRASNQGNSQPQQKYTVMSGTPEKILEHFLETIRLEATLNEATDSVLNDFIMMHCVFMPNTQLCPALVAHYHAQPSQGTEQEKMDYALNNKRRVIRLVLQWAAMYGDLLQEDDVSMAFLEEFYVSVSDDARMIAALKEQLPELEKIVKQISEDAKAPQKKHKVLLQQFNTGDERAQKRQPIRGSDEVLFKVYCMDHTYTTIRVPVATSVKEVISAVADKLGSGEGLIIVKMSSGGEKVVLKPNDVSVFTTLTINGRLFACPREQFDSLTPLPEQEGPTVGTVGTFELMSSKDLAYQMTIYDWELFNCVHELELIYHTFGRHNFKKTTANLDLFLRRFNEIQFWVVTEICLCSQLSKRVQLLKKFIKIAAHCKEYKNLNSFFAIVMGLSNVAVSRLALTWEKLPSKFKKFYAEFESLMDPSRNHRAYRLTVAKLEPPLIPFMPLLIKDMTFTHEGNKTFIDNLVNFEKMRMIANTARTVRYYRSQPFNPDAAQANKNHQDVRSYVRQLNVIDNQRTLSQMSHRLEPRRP
EPAC1 ag – agonists of human EPAC1 | O95398 | EPAC1 agonist qHTS, biochemical assay; response scale: 100% = response to 6.5 mM cAMP | Potency, µM (top dose mostly 154 µM), inactives show at the top dose activation, actives largely listed as activators | hit rate 0.073% among 360,000; note: nearly all actives have a fitted effect of over 60% in size
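Normalized to 6.5 mM cAMP, activity reflects EPAC1-catalysed release of BODIPY-GDP from Rap1B, followed kinetically over 30 min at 480 nm excitation, 540 nm emission. Reaction contained 100 nM EPAC1, 250 nM Rap1B-BODIPY-GDP, 50 uM GDP.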
USP1-UAF1 inh – inhibitors of human USP1/UAF1 deubiquitinase. Potency, µM (titrated, usually from 57.1 µM), without a hit: at the highest dose activity change, negative = inhibition, usual class: inhibitors. recombinant USP1/UAF1, Ub-Rhodamine cleavage fluorescence. hit rate 0.23% among 390,000; note: % is set by controls: 0 for no effect and ±100 for the full control effect; nearly all actives have a fitted effect of over 60% in size
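High-throughput fluorogenic screen: 1nM USP1/UAF1 complex, Ub-Rho substrate 150nM final, 50mM HEPES pH 7.8 with 0.5mM EDTA, 0.1 mg/ml BSA, 1mM TCEP and 0.01% Tween-20.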
EPAC2 agonist – EPAC2 (human) agonism. Potency, µM (doses to about 154 µM), without a hit: at the highest dose activation, actives largely listed as activators. hit rate 0.079% among 360,000. EPAC2 activation, biochemical qHTS; response scale: 100% = 6.5 mM cAMP response. Q8WZA2; note: nearly all actives have a fitted effect of over 50% in size
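Guanine nucleotide exchange by EPAC2 is measured as reduced fluorescence of BODIPY-GDP once it is released from 250 nM Rap1B. Plates are read kinetically for 30 min at room temperature; results are scaled to 6.5 mM cAMP.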
* marks the source's active call; other numbers are inactive results. Hits are enriched below; roughly 1.4% of the tested compounds scored in any of these assays. Calls come from the whole dose curve; as a rule, active = well fitted curve in the direction sought with a large enough effect; inconclusive = small, poorly fitted or top-dose-only effect, or another doubt; inactive = no such curve, though single readings can be large; an effect the other way counts as inactive or inconclusive. Potency is the fitted concentration of half-maximal effect.

Results for Cc1ccc(NC(=O)c2nc(SCc3ccccc3F)ncc2Cl)cc1 ?
BRCA1 expr act: -20.8%

What do the screens show for `O=C(Nc1ccc(F)c(Cl)c1)N1CCN2CCCCC2C1` (stereo not given)?
USP1-UAF1 inh: -17.7%

What do the screens show for `O=C1c2ccccc2NC2(CCCCC2)N1c1ccc(O)cc1`?
BRCA1 expr act: 11.2µM*; EPAC1 antag: -1.1%; EPAC2 antag: 10.9%; EPAC1 ag: -1.3%; USP1-UAF1 inh: -17.0%; EPAC2 agonist: 4.0%

How did Nc1c(C(=O)N2CCCC2)sc2nc(-c3ccccc3)ccc12 do in these assays?
BRCA1 expr act: 5.62µM*; EPAC1 antag: 6.9%; EPAC2 antag: -0.3%; EPAC1 ag: -6.4%; USP1-UAF1 inh: -22.9%; EPAC2 agonist: -0.1%

What do the screens show for `Clc1ccc(OCc2noc(-c3ccsc3)n2)c(Cl)c1`?
BRCA1 expr act: 3.55µM*; EPAC1 antag: -9.7%; EPAC2 antag: -10.7%; EPAC1 ag: -1.8%; USP1-UAF1 inh: -20.1%; EPAC2 agonist: 7.7%

Results for O=C(NNC(=O)c1ccccc1Cl)c1ccncc1 ?
BRCA1 expr act: 12.8%; EPAC1 antag: 4.0%; EPAC2 antag: -9.0%; EPAC1 ag: 2.1%; USP1-UAF1 inh: 2.1%; EPAC2 agonist: -4.4%

Results for O=C(COC(=O)C1CC1)Nc1ccc(N=Nc2ccccc2)cc1 ?
BRCA1 expr act: 2.51µM*; EPAC1 antag: -8.9%; EPAC2 antag: -4.7%; EPAC1 ag: -9.8%; USP1-UAF1 inh: -10.5%; EPAC2 agonist: 0.7%

Results for CC(=O)Nc1ccc(-c2csc(Nc3ncccn3)n2)cc1 ?
BRCA1 expr act: 3.55µM*; EPAC1 antag: -8.9%; EPAC2 antag: -0.6%; EPAC1 ag: 4.9%; USP1-UAF1 inh: -23.6%; EPAC2 agonist: -0.2%

Results for Cc1cc(C(=O)N2C(C)CCCC2C)no1 (stereo not given) ?
BRCA1 expr act: -11.6%; EPAC1 antag: -9.5%; EPAC2 antag: 4.6%; EPAC1 ag: 1.1%; USP1-UAF1 inh: -16.5%; EPAC2 agonist: 4.2%

Results for COc1cccc(/C=C/C(=O)c2ccc[nH]2)c1 ?
BRCA1 expr act: 7.94µM*; EPAC1 antag: -7.7%; EPAC2 antag: 5.3%; EPAC1 ag: -7.7%; USP1-UAF1 inh: -15.7%; EPAC2 agonist: 16.4%

How did CCOc1cc(Br)c(CC(=O)NC2CCCCCC2)cc1OCC do in these assays?
BRCA1 expr act: -34.3%; EPAC1 antag: 14.6%; EPAC2 antag: -10.2%; EPAC1 ag: 10.3%; USP1-UAF1 inh: -18.5%; EPAC2 agonist: 4.3%

Results for O=C(NNCc1ccc(O)cc1)c1ccccc1Cl ?
BRCA1 expr act: 12.6µM*; EPAC1 antag: -9.5%; EPAC2 antag: -10.8%; EPAC1 ag: -15.8%; USP1-UAF1 inh: -6.4%; EPAC2 agonist: -3.5%

How did Cc1ccc(NC(=O)c2ccc(OC(=O)CCN3C(=O)c4ccccc4C3=O)cc2)cc1 do in these assays?
BRCA1 expr act: 7.08µM*; EPAC1 antag: 5.2%; EPAC2 antag: 13.6%; EPAC1 ag: -1.6%; USP1-UAF1 inh: -15.2%; EPAC2 agonist: 1.8%

Results for O=[N+]([O-])c1ccc(C(O)CSC(=S)N2CCCCC2)cc1 (stereo not given) ?
BRCA1 expr act: 3.98µM*; EPAC1 antag: -14.1%; EPAC2 antag: -2.0%; EPAC1 ag: 7.0%; USP1-UAF1 inh: -19.8%; EPAC2 agonist: 9.6%

How did C(=N\N(c1ccccc1)c1ccccc1)/c1ccc2c(c1)OCO2 do in these assays?
BRCA1 expr act: -1.7%; EPAC1 antag: 3.0%; EPAC2 antag: -1.1%; EPAC1 ag: 11.7%; USP1-UAF1 inh: -8.0%; EPAC2 agonist: 10.3%

How did O=C1c2ccccc2S(=O)(=O)c2cc(N3CCC(C(=O)N4CCCCC4)CC3)ccc21 do in these assays?
BRCA1 expr act: -9.1%; EPAC1 antag: 14.3%; EPAC2 antag: 52.6%; EPAC1 ag: 79.4µM*; USP1-UAF1 inh: inconclusive; EPAC2 agonist: 25.1µM*

What do the screens show for `O=C(CCOc1ccccc1)Nc1ccc(Br)cc1`?
BRCA1 expr act: 7.94µM*; EPAC1 antag: -5.6%; EPAC2 antag: 4.5%; EPAC1 ag: -7.3%; USP1-UAF1 inh: -11.0%; EPAC2 agonist: -8.3%

How did O=C(/C=C/c1ccncc1)c1ccc2c(c1)OCCO2 do in these assays?
BRCA1 expr act: -55.4%; EPAC1 antag: -5.5%; EPAC2 antag: 1.0%; EPAC1 ag: 6.1%; USP1-UAF1 inh: -12.1%; EPAC2 agonist: 7.4%

Results for CCN(CC)C(=O)CCc1nnc(Cc2cccc(C(F)(F)F)c2)o1 ?
BRCA1 expr act: 10µM*; EPAC1 antag: 22.9%; EPAC2 antag: -4.2%; EPAC1 ag: 6.8%; USP1-UAF1 inh: -2.0%; EPAC2 agonist: 29.2%

How did COCCN=c1scc(-c2ccccc2)n1/N=C/c1c[nH]c2ccccc12 do in these assays?
BRCA1 expr act: 59.2%; EPAC1 antag: -10.2%; EPAC2 antag: -5.3%; EPAC1 ag: 18.7%; USP1-UAF1 inh: -2.7%; EPAC2 agonist: 18.3%

What do the screens show for `COc1ccc(NC(=O)Cn2c(=O)n(Cc3ccccc3OC)c(=O)c3cccnc32)cc1Cl`?
USP1-UAF1 inh: 6.0%

How did O=C(CSc1nnc(-c2ccc(O)cc2)o1)N1CCOCC1 do in these assays?
BRCA1 expr act: 83.0%; EPAC1 antag: 9.8%; EPAC2 antag: -2.5%; EPAC1 ag: -7.2%; USP1-UAF1 inh: -5.1%; EPAC2 agonist: -5.4%

Results for CCOc1ccc(C(=O)O[C@H]2[C@H](Cc3ccccc3)NS(=O)(=O)[C@H]3C[C@@H]4C=C[C@]23O4)cc1 ?
BRCA1 expr act: 10.4%; EPAC1 antag: 8.3%; EPAC2 antag: -13.3%; EPAC1 ag: -10.0%; USP1-UAF1 inh: -23.0%; EPAC2 agonist: -2.8%

How did O=C(c1ccc2nc(N3CCOCC3)sc2c1)N1CCCC1 do in these assays?
BRCA1 expr act: 0.0%; EPAC1 antag: 6.1%; EPAC2 antag: 2.9%; EPAC1 ag: -8.9%; USP1-UAF1 inh: -8.6%; EPAC2 agonist: 7.3%

What do the screens show for `CCn1c(O)c(C=Nc2ccccc2)sc1=S`?
BRCA1 expr act: 3.16µM*; EPAC1 antag: -26.5%; EPAC2 antag: -0.1%; EPAC1 ag: -9.1%; USP1-UAF1 inh: -24.1%; EPAC2 agonist: 5.7%

How did O=C(O)c1cnn(-c2nc(-c3ccc(Cl)cc3)cs2)c1C(F)(F)F do in these assays?
BRCA1 expr act: 4.47µM*; EPAC1 antag: -2.4%; EPAC2 antag: inconclusive; EPAC1 ag: 2.7%; USP1-UAF1 inh: -6.7%; EPAC2 agonist: 9.9%
